Among all 5,500 compounds or so, about 2,000 (36%) were called active. Roughly 18% stayed inconclusive and do not appear here. Cut-off read from the data, not from the text of the source: active = normalized growth mostly below about 0.91 (no sharp cut-off); inconclusive = no clear call, values can overlap the other calls; inactive = mostly above about 0.92. Some of the results follow.
Experiment: chemical genetic growth profiling, strain panel (AID 1159580);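 note: tested at 20 µM; growth read once vehicle control cultures reached saturation at 30 °C; 1 = growth at the plate median or of vehicle wells; lower values mean less growth of the strain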
Details: S. cerevisiae deletion strains, growth OD

Measured: normalized growth

C=C1CCC(OC(C)=O)/C(C)=C/C[C@@H]2[C@@H]1CC2(C)C (some centres undefined)
inactive: locus YAL021C, strain ccr4, active compounds read low 1.01 | locus YAL026C, strain drs2, active compounds read low 1.01 | locus YAL030W, strain snc1, active compounds read low 1.01 | locus YBL061C, strain skt5, active compounds read low 1.01 | locus YBR009C, strain hhf1, active compounds read low 1.01 | locus YBR021W, strain FUR4, active compounds read low 1.02 | locus YBR023C, strain chs3, active compounds read low 1.01 | locus YBR171W, strain sec66, active compounds read low 1 | locus YBR229C, strain ROT2, active compounds read low 1 | locus YBR231C, strain swc5, active compounds read low 1.01 | locus YBR279W, strain paf1, active compounds read low 1.01 | locus YCL011C, strain gbp2, active compounds read low 1.02 | locus YCL016C, strain dcc1, active compounds read low 1.01 | locus YCL029C, strain bik1, active compounds read low 1.03 | locus YCL061C, strain MRC1, active compounds read low 1.01 | locus YCL069W, strain vba3, active compounds read low 1.01 | locus YCR088W, strain abp1, active compounds read low 1.01 | locus YDL005C, strain med2, active compounds read low 1.01 | locus YDL035C, strain GPR1, active compounds read low 1.01 | locus YDL040C, strain nat1, active compounds read low 1.01 | locus YDL074C, strain BRE1, active compounds read low 1.02 | locus YDL101C, strain DUN1, active compounds read low 1.02 | locus YDL185W, strain tfp1, active compounds read low 1.03 | locus YDL192W, strain arf1, active compounds read low 1.02 | locus YDR001C, strain nth1, active compounds read low 1 | locus YDR069C, strain doa4, active compounds read low 1.03 | locus YDR101C, strain arx1, active compounds read low 0.983 | locus YDR137W, strain rgp1, active compounds read low 0.929 | locus YDR159W, strain sac3, active compounds read low 1.02 | locus YDR162C, strain NBP2, active compounds read low 0.997 | locus YDR195W, strain ref2 1.02 | locus YDR297W, strain sur2, active compounds read low 1.02 | locus YDR318W, strain mcm21, active compounds read low 1.03 | locus YDR334W, strain swr1, active compounds read low 1.01 | locus YDR335W, strain msn5, active compounds read low 1.01 | locus YDR388W, active compounds read low 1.02 | locus YDR392W, strain spt3, active compounds read low 0.812 | locus YDR502C, strain sam2, active compounds read low 1.03 | locus YEL003W, strain gim4, active compounds read low 1.02 | locus YEL037C, strain rad23, active compounds read low 1.01 | locus YEL061C, strain CIN8 (second series), active compounds read low 1.02 | locus YER015W, strain faa2, active compounds read low 1.01 | locus YER016W, strain bim1, active compounds read low 1.01 | locus YER110C, active compounds read low 1.03 | locus YER111C, strain swi4, active compounds read low 1.01 | locus YER155C, strain BEM2 (second series), active compounds read low 1.03 | locus YER155C, strain BEM2, active compounds read low 1.02 | locus YER167W, strain BCK2, active compounds read low 1.01 | locus YFR010W, strain ubp6, active compounds read low 1.01 | locus YGL078C, strain dbp3, active compounds read low 1.04 | locus YGL086W, strain mad1, active compounds read low 1.01 | locus YGL167C, strain pmr1, active compounds read low 1.02 | locus YGL173C, strain kem1, active compounds read low 1.01 | locus YGL227W, strain vid30, active compounds read low 1.03 | locus YGL240W, strain doc1, active compounds read low 1.01 | locus YGL248W, strain PDE1, active compounds read low 1.01 | locus YGL253W, strain hxk2, active compounds read low 1.01 | locus YGR078C, strain PAC10, active compounds read low 1.03 | locus YGR135W, strain pre9, active compounds read low 1.05 | locus YGR252W, strain gcn5, active compounds read low 1.05 | locus YHR013C, strain ard1, active compounds read low 1 | locus YHR027C, strain rpn1, active compounds read low 1.01 | locus YHR030C, strain SLT2, active compounds read low 1.01 | locus YHR079C, strain IRE1 (second series), active compounds read low 1.02 | locus YHR094C, strain hxt1, active compounds read low 1.01 | locus YHR129C, strain ARP1, active compounds read low 1.01 | locus YHR142W, strain chs7, active compounds read low 0.987 | locus YHR200W, strain rpn10, active compounds read low 1 | locus YIL066C, strain RNR3, active compounds read low 1 | locus YIL073C, strain SPO22, active compounds read low 1.06 | locus YIL125W, strain kgd1, active compounds read low 1 | locus YIR030C, strain dcg1, active compounds read low 1.02 | locus YJL092W, strain hpr5, active compounds read low 1.01 | locus YJL095W, strain BCK1 (second series), active compounds read low 1.01 | locus YJL095W, strain BCK1, active compounds read low 1.02 | locus YJL115W, strain asf1, active compounds read low 1.01 | locus YJL129C, strain trk1, active compounds read low 0.976 | locus YJL134W, strain LCB3, active compounds read low 1.01 | locus YJL154C, strain vps35, active compounds read low 1.01 | locus YJL164C, strain tpk1, active compounds read low 1.01 | locus YJL166W, strain qcr8, active compounds read low 1 | locus YJL168C, strain set2, active compounds read low 1.02 | locus YJL187C, strain SWE1 (second series), active compounds read low 1.05 | locus YJL187C, strain SWE1, active compounds read low 1.01 | locus YJR075W, strain HOC1, active compounds read low 1.02 | locus YKL009W, strain mrt4, active compounds read low 1 | locus YKL068W, active compounds read low 1.01 | locus YKL085W, strain MDH1 (second series), active compounds read low 1.02 | locus YKL085W, strain MDH1, active compounds read low 1.02 | locus YKL160W, strain elf1, active compounds read low 1 | locus YKL190W, strain CNB1, active compounds read low 1.01 | locus YKR001C, strain vps1, active compounds read low 0.996 | locus YKR026C, strain gcn3, active compounds read low 0.987 | locus YKR091W, strain srl3, active compounds read low 1.01 | locus YLL001W, strain dnm1, active compounds read low 1.02 | locus YLL026W, active compounds read low 1.02 | locus YLL041C, strain sdh2, active compounds read low 1.01 | locus YLR027C, strain aat2, active compounds read low 1 | locus YLR039C, strain RIC1, active compounds read low 0.957 | locus YLR058C, strain SHM2, active compounds read low 1 | locus YLR102C, strain apc9, active compounds read low 1 | locus YLR221C, strain rsa3, active compounds read low 1.01 | locus YLR258W, strain gsy2, active compounds read low 1.01 | locus YLR262C, strain YPT6 (second series), active compounds read low 0.905 | locus YLR262C, strain YPT6, active compounds read low 0.932 | locus YLR268W, strain sec22, active compounds read low 0.995 | locus YLR320W, strain mms22, active compounds read low 0.972 | locus YLR342W, strain FKS1, active compounds read low 1.01 | locus YLR357W, strain rsc2, active compounds read low 1.01 | locus YLR370C, strain arc18, active compounds read low 1.01 | locus YLR371W, strain rom2, active compounds read low 1.03 | locus YLR384C, strain iki3, active compounds read low 0.999 | locus YLR418C, strain cdc73, active compounds read low 1.06 | locus YML016C, strain PPZ1, active compounds read low 1.02 | locus YML032C, strain rad52, active compounds read low 0.995 | locus YML120C, strain ndi1, active compounds read low 1.02 | locus YML124C, strain tub3, active compounds read low 1.01 | locus YMR058W, strain fet3, active compounds read low 1.01 | locus YMR078C, strain ctf18, active compounds read low 1.03 | locus YMR125W, strain sto1, active compounds read low 1.02 | locus YMR129W, active compounds read low 1.01 | locus YMR205C, strain PFK2, active compounds read low 0.996 | locus YMR223W, strain ubp8, active compounds read low 1.02 | locus YMR231W, strain pep5, active compounds read low 1.01 | locus YMR307W, strain GAS1, active compounds read low 0.973 | locus YNL067W, strain RPL9B, active compounds read low 1.02 | locus YNL071W, strain lat1, active compounds read low 0.99 | locus YNL209W, strain ssb2, active compounds read low 1.02 | locus YNL233W, strain BNI4, active compounds read low 1.04 | locus YNL248C, strain rpa49, active compounds read low 0.997 | locus YNL250W, strain rad50, active compounds read low 1.07 | locus YNL271C, strain bni1, active compounds read low 1.01 | locus YNL298W, strain CLA4, active compounds read low 1.01 | locus YNL307C, strain MCK1, active compounds read low 1.02 | locus YNL322C, strain KRE1 (second series), active compounds read low 1.02 | locus YNL322C, strain KRE1, active compounds read low 1.01 | locus YNR049C, strain mso1, active compounds read low 1.02 | locus YNR052C, strain pop2, active compounds read low 1.03 | locus YOL012C, strain htz1 1.04 | locus YOL147C, strain pex11, active compounds read low 1.02 | locus YOR001W, strain rrp6, active compounds read low 1.02 | locus YOR061W, strain CKA2, active compounds read low 1 | locus YOR069W, strain VPS5, active compounds read low 1.01 | locus YOR070C, strain gyp1, active compounds read low 1 | locus YOR080W, strain dia2, active compounds read low 1.01 | locus YOR083W, strain WHI5, active compounds read low 1.01 | locus YOR106W, strain vam3, active compounds read low 0.994 | locus YOR136W, strain idh2, active compounds read low 0.997 | locus YOR144C, strain elg1, active compounds read low 1.01 | locus YOR184W, strain ser1, active compounds read low 0.992 | locus YOR265W, strain rbl2, active compounds read low 1.01 | locus YOR270C, strain vph1, active compounds read low 0.909 | locus YOR290C, strain snf2, active compounds read low 0.963 | locus YOR316C, strain cot1, active compounds read low 1.02 | locus YPL051W, strain arl3, active compounds read low 0.994 | locus YPL055C, strain LGE1, active compounds read low 1.04 | locus YPL078C, strain atp4, active compounds read low 1 | locus YPL106C, strain sse1, active compounds read low 1.05 | locus YPL240C, strain hsp82, active compounds read low 1.01 | locus YPR119W, strain clb2, active compounds read low 1.01 | locus YPR141C, strain kar3, active compounds read low 1.02 | locus YPR163C, strain tif3, active compounds read low 1 | locus YPR167C, strain met16, active compounds read low 1.02 | strain wtn01, active compounds read low 1

Reference: PubChem BioAssay AID1159580 (chemical genetic matrix, 2015)
